Measured values taken from PubChem BioAssay (NCI).
About 83,000 compounds went through this panel and 20% of them were active in at least one assay; those are over-represented in the sample as a whole.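 Step 1: grow cells in 96-well plates. Step 2: add test compound at a single concentration. Step 3: incubate 48 h. Step 4: record percent growth.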 Active and inactive are the calls of the source. Rule for the calls: active = growth percent below 10; inactive = the rest.

Experiments:
Test in all cases: NCI-60 one-dose screen, 48 h (100 = growth as untreated, 0 = no growth, -100 = all killed)
Details in all cases: 10 µM unless noted
[1] = tested on: NCI-H23 lung
[2] = tested on: NCI-H226 lung
[3] = tested on: NCI-H322M lung
[4] = tested on: HOP-62 NSCLC
[5] = tested on: NCI-H460 lung
[6] = tested on: HOP-92 NSCLC
[7] = tested on: NCI-H522 lung
[8] = tested on: A549/ATCC NSCLC
[9] = tested on: 786-0 renal
[10] = tested on: COLO 205 colon

Measured: growth

C[C@@H](Oc1ccc(C(=O)NS(=O)(=O)C(C)(C)C)cc1C(F)(F)F)c1ccc(Oc2ccccc2)cn1
inactive: [1] 61.2% | [2] 72.7% | [3] 54.3% | [4] 52.2% | [5] 45.7% | [6] 63.7% | [7] 24.5% | [8] 74.8% | [9] 37.5% | [10] 48.7%

CCOc1ccc(NC(=O)c2ccoc2COc2ccccc2)cc1
inactive: [1] 103% | [2] 111% | [3] 99.7% | [4] 111% | [5] 112% | [6] 95.2% | [7] 93.9% | [8] 103% | [9] 105% | [10] 123%

CC(C)=CCC/C(C)=C/CC/C(C)=C/CC/C(C)=C/CSC[C@H](NC(=O)CCCCCN1CCN(C)CC1)C(=O)NC1CCCCC1
inactive: [1] 73% | [2] 95.8% | [3] 89.8% | [4] 85.6% | [6] 76.4% | [7] 85% | [8] 71.7% | [9] 83.7%
active: [5] -7.73% | [10] 8.86%

N#CC1=C(N)Oc2ccc3ccccc3c2C1c1ccccc1Cl (stereo not given)
inactive: [1] 61.6% | [2] 70.8% | [3] 74.9% | [4] 38.7% | [5] 20.4% | [6] 69.1% | [7] 34.4% | [8] 53% | [9] 42.4% | [10] 39.3%

O=C(/C(=C(\C(=O)c1ccccc1)c1ccccc1)c1ccccc1)c1ccccc1
inactive: [1] 42% | [2] 63.9% | [3] 76% | [4] 80.3% | [5] 25.1% | [6] 37.8% | [7] 43.3% | [8] 28.9% | [9] 69.9% | [10] 53.2%

Cc1ccc(NC2CC(=O)N(c3c(C)cc(C)cc3C)C2=O)c(C)c1 (stereo not given)
inactive: [1] 108% | [2] 109% | [3] 101% | [4] 110% | [5] 108% | [6] 94.5% | [7] 98.6% | [8] 102% | [9] 105% | [10] 123%

C=CC(=O)N[C@H](Cc1ccc(-c2cc(Cl)cc(Cl)c2)cc1)[C@H](O)[C@@H](O)C(=O)O
inactive: [1] 93.6% | [2] 71.3% | [3] 100% | [4] 87.3% | [5] 94.9% | [6] 84.4% | [7] 59.1% | [8] 72% | [9] 92.2% | [10] 91.9%

Nc1nc(Br)nc2c1ncn2C1CC(O)C(CO)O1 (stereo not given)
inactive: [1] 20.2% | [2] 89.6% | [3] 83.6% | [4] 47% | [5] 97.9% | [6] 51.5% | [7] 109% | [8] 51.4% | [9] 62.8% | [10] 62.8%

COc1cc(-c2nc(-c3ccccc3)c(-c3ccccc3)[nH]2)cc(OC)c1O
active: [1] -31.9% | [4] -26.5% | [5] -37.5% | [7] -23% | [8] -30.9% | [10] -73.8%
inactive: [2] 48.9% | [3] 13% | [6] 38.2% | [9] 19.3%

Cn1cc(-c2csc(-c3cn(CCNC(=O)OC(C)(C)C)c4ccccc34)n2)c2cccnc21
inactive: [1] 65.7% | [2] 55.9% | [3] 90.1% | [4] 72.5% | [5] 92.6% | [6] 56.6% | [7] 52.6% | [8] 78.8% | [9] 93.6% | [10] 73.3%

COc1ccc(-c2cc(-c3c(C)oc4cc5occc5c(OC)c4c3=O)nc(N)c2C#N)cc1OC
inactive: [1] 73.4% | [2] 66.2% | [3] 81.2% | [4] 50.3% | [5] 32.4% | [6] 10.6% | [7] 47.1% | [8] 57.2% | [9] 83.1% | [10] 68.1%

CN(C)CCCCC(C(=O)CBr)(c1ccccc1)c1ccccc1
inactive: [1] 30.6% | [2] 86.1% | [3] 74.5% | [4] 51.8% | [5] 49.5% | [8] 49.7%
active: [6] -12.2% | [7] -90% | [9] 5.16% | [10] -76%

Cc1cc(N2CCCCC2)nc(N(CCCNc2ccnc3cc(Cl)ccc23)Cc2ccco2)n1
active: [4] 8.53% | [6] -6.02% | [10] -35.3%
inactive: [1] 21.4% | [2] 57.1% | [3] 19.6% | [5] 10.7% | [7] 49.9% | [8] 18.4% | [9] 24.2%

C=C(C)[C@@H]1CC[C@]2(CN)CC[C@]3(C)[C@H](CC[C@@H]4[C@@]5(C)CCC(=O)NC(C)(C)[C@@H]5CC[C@]43C)[C@@H]12
inactive: [1] 85.3% | [2] 88.1% | [3] 89.1% | [4] 81.6% | [5] 90.3% | [6] 54.6% | [7] 88% | [8] 59.3% | [9] 84.6% | [10] 75.9%

Nc1c(C(=O)Nc2c(Cl)cccc2Cl)sc2nc3c(cc12)C(=O)CCC3
active: [7] 6.59% | [10] 7.4%
inactive: [1] 48.5% | [2] 71.2% | [3] 56.7% | [4] 30.7% | [5] 12.9% | [6] 42.6% | [8] 38% | [9] 29%

CCc1cccc(CC)c1NC(=O)c1sc2nc3c(cc2c1N)CCCC3
inactive: [1] 87% | [2] 83.2% | [3] 92.8% | [4] 50.5% | [5] 91.1% | [6] 51.2% | [7] 41.9% | [8] 69.7% | [9] 87.8% | [10] 105%

Nc1c(C(=O)Nc2cccc(Br)c2)sc2nc3c(cc12)C(=O)CCC3
inactive: [1] 34% | [2] 75.1% | [3] 64.7% | [4] 40.4% | [6] 79.3% | [8] 24.4% | [9] 51.8%
active: [5] 4.31% | [7] -20% | [10] -11.2%

O=C1NC(=Nc2ccc(S(=O)(=O)Nc3nccs3)cc2)S/C1=C\c1coc2ccccc2c1=O
inactive: [1] 100% | [2] 97.8% | [3] 101% | [4] 99.5% | [5] 101% | [6] 95.3% | [7] 103% | [8] 99.7% | [9] 111% | [10] 113%

CC(C)=CCC[C@](C)(O)[C@H]1CC[C@]2(C)[C@@H]1CC[C@@H]1[C@@]3(C)C/C(=C/c4cccc([N+](=O)[O-])c4)C(=O)C(C)(C)[C@@H]3CC[C@]12C
inactive: [1] 74.9% | [2] 84.5% | [3] 103% | [4] 97.4% | [5] 87.2% | [6] 76.6% | [7] 90.5% | [8] 71% | [9] 88% | [10] 94%

CCOC(=O)C1OC1(c1ccccc1)c1ccccc1 (stereo not given)
inactive: [1] 111% | [2] 106% | [3] 120% | [4] 118% | [5] 109% | [6] 107% | [7] 107% | [8] 84.3% | [9] 117% | [10] 119%

CCCCC[C@H]1CC=C2C(=O)C=C[C@@H]2CC=CCCCC(=O)O[C@@H](CCCCC)CC=C2C(=O)C=C[C@@H]2CC=CCCCC(=O)O[C@@H](CCCCC)CC=C2C(=O)C=C[C@@H]2CC=CCCCC(=O)O1
active: [1] -16.4% [8.75 µM] | [2] 6.47% [8.75 µM] | [4] -10.6% [8.75 µM] | [5] 0.981% [8.75 µM] | [6] -47.7% [8.75 µM] | [7] -48.5% [8.75 µM] | [8] -29.7% [8.75 µM] | [9] -48.7% [8.75 µM] | [10] -30.7% [8.75 µM]
inactive: [3] 17.9% [8.75 µM]

O=c1[nH]c2c3ccncc3cc(-c3cccc(Cl)c3)c2c2cnccc12
inactive: [1] 50.8% | [2] 29.6% | [3] 56.2% | [7] 53.7% | [8] 27.4% | [9] 17.4% | [10] 25.4%
active: [4] 0.205% | [5] 5.33% | [6] 5.61%

CC1(C)[C@@H](O)CC[C@]2(C)[C@H]3CC[C@@H]4[C@H]5[C@H](C(=O)/C=C/c6ccc(C(F)(F)F)cc6)CC[C@]5(CO)CC[C@@]4(C)[C@]3(C)CC[C@@H]12
inactive: [1] 56.9% | [2] 30% | [3] 80.7% | [4] 97.4% | [5] 65.4% | [6] 66% | [7] 60.6% | [8] 47.8% | [9] 64.9% | [10] 73.8%

CC(=O)O[C@H]1CC[C@]2(C)[C@H]3C(=O)C=C4[C@@H]5C[C@](C)(C(=O)N6CCCNCC6)CC[C@]5(C)CC[C@@]4(C)[C@]3(C)CC[C@H]2C1(C)C
active: [4] -50.4% | [5] -83.8% | [8] -52.8% | [9] -71.9% | [10] -87.7%
inactive: [1] 40.1% | [2] 76.6% | [3] 19.8% | [6] 31.1% | [7] 30%

O=C(NO)c1ccc(Cn2c(=O)n(CCc3ccc(O)cc3)c(=O)c3ccccc32)cc1
active: [1] -8.51% | [7] 7.74%
inactive: [2] 82.5% | [3] 80.4% | [4] 68.1% | [5] 60.4% | [6] 80% | [8] 84.2% | [9] 83.4% | [10] 19.6%

CN(C)c1ccc(C(=O)c2ccc(N(C)C)c(N)c2)cc1N
inactive: [1] 40% | [2] 75.6% | [3] 49.3% | [4] 53% | [5] 13.5% | [6] 91% | [7] 49.2% | [8] 56% | [9] 42.4% | [10] 21.3%
